# According to the supplement of paper PMC10849652:
# Targets with a hit are over-represented here; the source holds about 7,900 in all. About 0.6% of all pairs of compound and target were hits. A number with no mark means an inactive call.
# How the values were obtained:
# Experiment in all cases: log2 fold change, soluble protein after heating vs DMSO (PISA); higher = thermal stabilisation; K562 cells, 10 uM, 30 min; active = over 0.2 and 3.5 SD of the protein, either way, in both replicates (recomputed)
# [1] = compound: C#Cc1cccc(Nc2ncnc3cc(OCCOC)c(OCCOC)cc23)c1 [erlotinib]
# Outline: (§1)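 K562 cells at 2×10^6 cells/mL were treated for 30 min with 10 μM compound, and aliquots were heated for 3 min over 48°C-58°C before pooling. Extraction used PBS with 0.5% NP-40 at 4°C, and soluble protein was the supernatant after 21,000xg for 90 min, measured by TMTpro 16plex LC-MS/MS with channel sums equalised. Thermal stability values, relative to control samples and from duplicates, are log2 fold changes.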
# [2] = compound: C/C(=N\NC(=O)C1=CC(=CC=C1)S(=O)(=O)N2CCOCC2)/C3=C(C=CC(=C3)Cl)O
# Outline: as §1
# [3] = compound: C1=CC(=C(C=C1Cl)C2=NC3=NC=CN=C3C(=N2)NC4=CC=NC=C4)F
# Outline: as §1
# [4] = compound: C1=CC(=CC=C1C2=NC3=C(N2)C=C(C=C3)C(=O)N)OC4=CC=C(C=C4)Cl
# Outline: as §1
# [5] = compound: C1=CC2=C(C=CC(=C2)/C=C\3/C(=O)NC(=NCC4=CC=CS4)S3)N=C1
# Outline: as §1
# [6] = compound: C1=CC2=NC=CN=C2C=C1/C=C/3\C(=O)NC(=O)S3
# Outline: as §1
# [7] = compound: C1=CC=C(C=C1)C2=NC(=C(N2)C3=CC=NC=C3)C4=CC(=C(C=C4)Cl)O
# Outline: as §1
# [8] = compound: C1=CC=C2C(=C1)C3=NNC4=CC=CC(=C43)C2=O
# Outline: as §1
# [9] = compound: C1CCN(C1)C(=O)NC2=CC=CC(=C2)NC3=NC=C(C(=N3)NCCC4=CN=CN4)Br
# Outline: as §1
# [10] = compound: C1CN(CCC1(CC2=CC=C(C=C2)Cl)N)C3=NC=NC4=C3C=CN4
# Outline: as §1
# [11] = compound: C1COCCN1CCN2C3=CC=CC=C3N=C2NC(=O)C4=CC(=CC=C4)[N+](=O)[O-] [IRAK-1-4 Inhibitor I]
# Outline: as §1
# [12] = compound: C=CC(=O)N1CCC[C@@H](n2nc(-c3ccc(Oc4ccccc4)cc3)c3c(N)ncnc32)C1 [ibrutinib]
# Outline: as §1
# [13] = compound: CC(=O)c1cnc2ccc(-c3cc(Cl)c(O)c(Cl)c3)nc2c1N[C@H]1CC[C@H](CN(C)C)CC1
# Outline: as §1
# [14] = compound: CC(C)(C)Cn1c(N)nc2ccc(-c3[nH]c(C(C)(C)C)nc3-c3ccc(F)cc3)nc21 [ralimetinib]
# Outline: as §1
# [15] = compound: CC(C)(O)CC(=O)NCCn1ccc2ncnc(Nc3ccc(Oc4cccc(C(F)(F)F)c4)c(Cl)c3)c21
# Outline: as §1
# [16] = compound: CC(C)C1=C2N=C(C=C(N2N=C1)NCC3=CC=CC=C3)NCCCCCCN
# Outline: as §1
# [17] = compound: CC(C)C[C@@H](C=O)NC(=O)[C@H](CC(C)C)NC(=O)[C@H](CC(C)C)NC(=O)OCc1ccccc1
# Outline: as §1
# [18] = compound: CC(C)N(C[C@H]1O[C@@H](n2cnc3c(N)ncnc32)[C@H](O)[C@@H]1O)[C@H]1C[C@@H](CCc2nc3cc(C(C)(C)C)ccc3[nH]2)C1 [pinometostat]
# Outline: as §1
# [19] = compound: CC1=C(C(CC(=O)N1)C2=CC=C(C=C2)C(F)(F)F)C(=O)NC3=C(C=C4C(=C3)C=NN4)F
# Outline: as §1
# [20] = compound: CC1=C(C2=C(C=C1)C(=O)C3=CC=CC=C3N2CCCN)C
# Outline: as §1
# UniProt Q4G176, sequence (Q4G176 whole entry, looked up): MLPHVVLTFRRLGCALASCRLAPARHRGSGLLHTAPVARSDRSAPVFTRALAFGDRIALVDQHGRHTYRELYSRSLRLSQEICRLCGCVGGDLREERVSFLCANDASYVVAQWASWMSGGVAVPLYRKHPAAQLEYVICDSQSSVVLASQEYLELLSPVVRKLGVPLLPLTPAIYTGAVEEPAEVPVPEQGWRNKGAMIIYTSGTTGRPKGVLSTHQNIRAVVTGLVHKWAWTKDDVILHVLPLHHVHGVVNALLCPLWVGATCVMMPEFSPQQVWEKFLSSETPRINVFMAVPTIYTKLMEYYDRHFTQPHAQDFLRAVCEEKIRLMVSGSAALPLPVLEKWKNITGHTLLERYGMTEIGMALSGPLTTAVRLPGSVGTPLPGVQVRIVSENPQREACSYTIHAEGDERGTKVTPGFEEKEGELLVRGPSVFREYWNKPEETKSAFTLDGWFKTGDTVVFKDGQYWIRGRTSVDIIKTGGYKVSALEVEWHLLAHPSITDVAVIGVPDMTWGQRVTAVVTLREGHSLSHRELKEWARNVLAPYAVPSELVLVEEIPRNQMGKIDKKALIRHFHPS
# UniProt Q13685, sequence (Q13685 whole entry, looked up): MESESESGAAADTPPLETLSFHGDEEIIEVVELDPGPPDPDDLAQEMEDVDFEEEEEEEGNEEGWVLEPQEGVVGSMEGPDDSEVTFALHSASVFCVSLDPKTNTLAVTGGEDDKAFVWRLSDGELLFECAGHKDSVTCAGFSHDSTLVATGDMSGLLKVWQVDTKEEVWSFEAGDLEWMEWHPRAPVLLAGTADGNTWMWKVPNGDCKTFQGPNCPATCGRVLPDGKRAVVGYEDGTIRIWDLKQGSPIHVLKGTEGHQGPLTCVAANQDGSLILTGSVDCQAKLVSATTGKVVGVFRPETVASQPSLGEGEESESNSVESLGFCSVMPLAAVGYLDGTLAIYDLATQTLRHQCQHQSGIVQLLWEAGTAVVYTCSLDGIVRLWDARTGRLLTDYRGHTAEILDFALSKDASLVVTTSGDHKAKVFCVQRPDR
# UniProt P98196, sequence (P98196 whole entry, looked up): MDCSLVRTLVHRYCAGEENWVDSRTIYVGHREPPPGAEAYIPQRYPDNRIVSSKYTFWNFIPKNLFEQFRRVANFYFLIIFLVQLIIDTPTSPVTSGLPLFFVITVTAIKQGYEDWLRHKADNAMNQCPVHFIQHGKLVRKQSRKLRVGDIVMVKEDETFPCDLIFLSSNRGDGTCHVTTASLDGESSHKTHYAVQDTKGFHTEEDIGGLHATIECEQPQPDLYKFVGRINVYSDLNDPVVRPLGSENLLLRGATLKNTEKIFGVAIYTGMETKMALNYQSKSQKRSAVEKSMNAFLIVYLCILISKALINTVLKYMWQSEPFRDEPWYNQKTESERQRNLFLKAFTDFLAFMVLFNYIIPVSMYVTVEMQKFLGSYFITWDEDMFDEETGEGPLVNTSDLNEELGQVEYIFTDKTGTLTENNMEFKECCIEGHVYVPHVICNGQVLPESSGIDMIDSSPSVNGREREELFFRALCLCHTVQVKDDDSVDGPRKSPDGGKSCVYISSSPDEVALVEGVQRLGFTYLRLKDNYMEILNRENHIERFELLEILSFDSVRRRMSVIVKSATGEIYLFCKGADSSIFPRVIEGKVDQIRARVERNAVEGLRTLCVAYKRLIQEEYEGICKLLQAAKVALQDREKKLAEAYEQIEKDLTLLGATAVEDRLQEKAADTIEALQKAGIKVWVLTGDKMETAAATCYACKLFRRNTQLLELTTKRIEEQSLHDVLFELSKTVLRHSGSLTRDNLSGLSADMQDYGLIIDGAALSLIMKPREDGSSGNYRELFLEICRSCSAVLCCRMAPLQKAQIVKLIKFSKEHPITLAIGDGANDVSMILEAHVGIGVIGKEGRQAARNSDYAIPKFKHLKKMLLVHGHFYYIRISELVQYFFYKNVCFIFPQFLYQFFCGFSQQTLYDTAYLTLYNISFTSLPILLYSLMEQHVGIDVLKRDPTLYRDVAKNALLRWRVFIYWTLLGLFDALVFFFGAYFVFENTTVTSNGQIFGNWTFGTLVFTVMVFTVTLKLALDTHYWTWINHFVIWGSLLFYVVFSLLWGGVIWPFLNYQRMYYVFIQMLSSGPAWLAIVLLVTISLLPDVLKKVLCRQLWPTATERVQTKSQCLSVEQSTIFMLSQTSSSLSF
# UniProt Q9UBL3, sequence (Q9UBL3 whole entry, looked up): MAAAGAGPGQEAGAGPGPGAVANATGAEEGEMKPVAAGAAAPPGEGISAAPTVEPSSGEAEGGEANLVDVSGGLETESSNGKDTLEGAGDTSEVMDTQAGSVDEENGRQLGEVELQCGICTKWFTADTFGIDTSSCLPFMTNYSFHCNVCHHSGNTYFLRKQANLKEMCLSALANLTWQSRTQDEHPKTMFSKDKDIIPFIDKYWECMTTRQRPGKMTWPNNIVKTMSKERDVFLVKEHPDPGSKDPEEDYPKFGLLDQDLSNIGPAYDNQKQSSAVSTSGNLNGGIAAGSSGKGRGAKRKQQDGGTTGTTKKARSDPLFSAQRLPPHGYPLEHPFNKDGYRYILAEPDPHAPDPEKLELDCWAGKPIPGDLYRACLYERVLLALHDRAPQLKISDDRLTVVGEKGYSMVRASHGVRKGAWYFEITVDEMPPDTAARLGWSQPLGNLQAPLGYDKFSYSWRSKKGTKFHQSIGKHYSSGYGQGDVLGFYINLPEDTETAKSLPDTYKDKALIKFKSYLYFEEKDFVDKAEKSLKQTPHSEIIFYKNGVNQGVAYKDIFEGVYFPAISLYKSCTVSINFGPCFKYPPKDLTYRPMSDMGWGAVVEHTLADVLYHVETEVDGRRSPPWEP
# UniProt P53367, sequence (P53367 whole entry, looked up): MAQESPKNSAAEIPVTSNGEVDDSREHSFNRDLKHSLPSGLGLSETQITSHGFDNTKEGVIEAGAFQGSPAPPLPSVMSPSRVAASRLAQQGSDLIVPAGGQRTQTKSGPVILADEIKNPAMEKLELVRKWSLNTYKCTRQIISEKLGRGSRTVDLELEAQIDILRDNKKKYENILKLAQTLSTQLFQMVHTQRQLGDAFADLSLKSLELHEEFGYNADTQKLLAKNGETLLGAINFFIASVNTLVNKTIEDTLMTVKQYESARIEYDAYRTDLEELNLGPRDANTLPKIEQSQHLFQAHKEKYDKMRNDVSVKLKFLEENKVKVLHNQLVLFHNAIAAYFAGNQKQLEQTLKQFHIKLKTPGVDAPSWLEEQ
# UniProt Q9Y6H3, sequence (Q9Y6H3 whole entry, looked up): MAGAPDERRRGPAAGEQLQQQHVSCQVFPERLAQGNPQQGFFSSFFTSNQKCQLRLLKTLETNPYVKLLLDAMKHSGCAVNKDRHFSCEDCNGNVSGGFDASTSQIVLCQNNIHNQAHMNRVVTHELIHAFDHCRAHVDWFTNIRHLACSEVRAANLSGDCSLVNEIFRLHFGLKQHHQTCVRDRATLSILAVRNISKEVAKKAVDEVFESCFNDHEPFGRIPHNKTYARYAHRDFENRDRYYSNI
# UniProt P42025, sequence (P42025 whole entry, looked up): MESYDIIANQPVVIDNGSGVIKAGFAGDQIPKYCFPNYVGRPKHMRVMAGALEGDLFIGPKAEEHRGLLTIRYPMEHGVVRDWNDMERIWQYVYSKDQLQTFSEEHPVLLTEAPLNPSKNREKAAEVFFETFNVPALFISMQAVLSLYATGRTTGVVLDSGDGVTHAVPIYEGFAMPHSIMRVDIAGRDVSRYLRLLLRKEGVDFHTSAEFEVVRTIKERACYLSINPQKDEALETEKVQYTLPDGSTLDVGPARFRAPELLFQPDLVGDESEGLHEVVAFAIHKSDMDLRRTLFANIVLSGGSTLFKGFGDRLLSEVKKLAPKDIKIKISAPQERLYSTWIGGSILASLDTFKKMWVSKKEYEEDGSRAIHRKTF
# UniProt P11310, sequence (P11310 whole entry, looked up): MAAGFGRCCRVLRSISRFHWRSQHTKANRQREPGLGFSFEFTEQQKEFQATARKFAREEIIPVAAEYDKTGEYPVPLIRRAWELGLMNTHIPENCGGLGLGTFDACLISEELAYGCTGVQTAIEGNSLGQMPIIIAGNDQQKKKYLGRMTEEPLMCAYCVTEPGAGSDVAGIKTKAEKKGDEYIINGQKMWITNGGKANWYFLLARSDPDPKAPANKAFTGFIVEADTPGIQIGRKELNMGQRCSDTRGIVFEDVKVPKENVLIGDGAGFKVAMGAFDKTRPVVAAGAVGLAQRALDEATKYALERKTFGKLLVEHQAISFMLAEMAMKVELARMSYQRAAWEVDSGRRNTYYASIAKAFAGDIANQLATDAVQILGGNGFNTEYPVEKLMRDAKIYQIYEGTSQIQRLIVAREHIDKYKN
# UniProt Q9HC16, sequence (Q9HC16 whole entry, looked up): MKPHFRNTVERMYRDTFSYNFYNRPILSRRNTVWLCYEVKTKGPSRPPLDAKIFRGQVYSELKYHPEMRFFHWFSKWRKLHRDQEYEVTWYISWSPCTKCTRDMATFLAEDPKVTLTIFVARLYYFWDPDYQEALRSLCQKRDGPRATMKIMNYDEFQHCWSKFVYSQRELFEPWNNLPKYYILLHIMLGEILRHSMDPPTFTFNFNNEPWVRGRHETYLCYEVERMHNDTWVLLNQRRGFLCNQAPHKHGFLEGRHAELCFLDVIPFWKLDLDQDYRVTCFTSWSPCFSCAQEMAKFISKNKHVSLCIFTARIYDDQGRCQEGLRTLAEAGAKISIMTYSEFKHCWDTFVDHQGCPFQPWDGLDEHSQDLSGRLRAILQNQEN
# UniProt Q9BTT0, sequence (Q9BTT0 whole entry, looked up): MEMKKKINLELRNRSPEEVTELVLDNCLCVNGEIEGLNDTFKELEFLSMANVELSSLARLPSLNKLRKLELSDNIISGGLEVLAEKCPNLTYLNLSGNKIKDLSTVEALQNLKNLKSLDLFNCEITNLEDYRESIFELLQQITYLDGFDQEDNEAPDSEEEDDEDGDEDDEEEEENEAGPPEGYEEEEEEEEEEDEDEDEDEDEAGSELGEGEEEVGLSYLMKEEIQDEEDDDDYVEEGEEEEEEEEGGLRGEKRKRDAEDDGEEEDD
# UniProt O00244, sequence (O00244 whole entry, looked up): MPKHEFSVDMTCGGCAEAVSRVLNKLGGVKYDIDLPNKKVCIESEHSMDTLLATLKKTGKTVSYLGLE
Target,log2 fold change [1],log2 fold change [2],log2 fold change [3],log2 fold change [4],log2 fold change [5],log2 fold change [6],log2 fold change [7],log2 fold change [8],log2 fold change [9],log2 fold change [10],log2 fold change [11],log2 fold change [12],log2 fold change [13],log2 fold change [14],log2 fold change [15],log2 fold change [16],log2 fold change [17],log2 fold change [18],log2 fold change [19],log2 fold change [20]
ASH2L (UniProt Q9UBL3),-0.021,0.025,0.019,-0.062,-0.012,0.022,0.001,-0.029,-0.004,0.052,-0.022,-0.048,-0.046,0.004,-0.018,0.016,-0.004,-0.013,-0.013,-0.044
AGPAT3 isoform 3 (UniProt Q9NRZ7),0.009,-0.008,0.028,-0.009,0.028,0.12,0.04,0.006,0,0.067,0.012,0,-0.024,-0.02,-0.001,-0.071,-0.001,0.034,-0.011,0.03
ATIC (UniProt P31939),0.031,0.033,0.062,0.006,0.005,-0.067,0.094,0.016,-0.031,0.035,0.018,0.013,-0.015,-0.007,0,0.079,-0.044,-0.04,-0.023,0.064
AAMP (UniProt Q13685),0.025,-0.032,0.006,-0.003,0.042,0.074,-0.007,0.003,-0.006,0.085,0.007,0.023,0.064,0.031,0.04,-0.051,-0.02,0.007,0,0.225 (active)
ATP23 (UniProt Q9Y6H3),0.021,-0.079,-0.017,0.033,0.051,0.027,0.009,0.033,0.007,-0.014,0.091,-0.009,-0.004,-0.043,0.02,-0.136,0.025,-0.014,0.011,-0.01
ACADVL isoform 3 (UniProt P49748),0.008,0.015,0.035,0.291 (active),0.023,0.055,0.027,0.155,0.025,0.043,0.038,-0.002,0.005,-0.015,-0.016,-0.013,-0.025,-0.067,-0.032,0.002
APOBEC3G (UniProt Q9HC16),-0.087,0.027,-0.124,0.047,-0.005,0.056,-0.056,0.109,0.181,-0.362,-0.064,0.103,-0.111,0.128,0.075,0.046,0.077,0.11,-0.09,-0.492 (active)
ATP2A3 isoform 2 (UniProt Q93084),-0.002,-0.002,0.053,-0.002,-0.014,0.014,-0.003,-0.04,-0.025,0.059,0.038,-0.013,0.001,-0.023,0.018,-0.295 (active),-0.044,0.005,0.012,-0.009
ACTR1B (UniProt P42025),-0.13,-0.048,-0.145,0.041,0.02,0.002,-0.037,-0.017,-0.02,0.011,0.066,0.003,-0.041,0.07,-0.065,0.042,-0.071,0.003,-0.099,-0.013
BCCIP isoform 2 (UniProt Q9P287),-0.1,0.023,0.027,0.026,-0.025,0.003,0.012,-0.007,-0.002,0.066,0.013,-0.025,0.008,-0.048,0.012,0.008,-0.012,0.029,-0.012,0.077
ACSF3 (UniProt Q4G176),0.07,-0.066,0.057,-0.155,-0.104,0.04,0.028,0.022,-0.001,-0.038,0.05,-0.088,-0.129,-0.004,-0.063,-0.138,0.077,0.011,-0.061,0.023
ATP11A (UniProt P98196),-0.038,0.015,0.004,0.005,-0.038,0.035,-0.048,-0.085,-0.035,0.012,-0.003,0.007,0.018,0,-0.026,0.073,0.052,0.004,0.05,0.036
ACADM isoform 2 (UniProt P11310),-0.015,0.014,0.013,0.149,0.044,0.002,0.059,-0.001,0.008,0.067,0.028,0.034,-0.013,-0.068,-0.043,0.051,-0.001,-0.085,-0.006,0
BAP1 (UniProt Q92560),0.182,-0.013,-0.142,-0.048,-0.128,0.06,-0.104,-0.05,-0.078,-0.088,-0.038,-0.056,-0.125,0.06,-0.014,-0.217,0.048,0.163,-0.116,-0.17
ANP32E (UniProt Q9BTT0),0.211,0.038,0.114,-0.062,0.027,-0.025,0,-0.014,-0.026,-0.084,0.016,0.019,-0.128,-0.035,-0.067,-0.181,-0.036,0.028,0.082,-0.214
AGRN (UniProt O00468),0.064,-0.013,-0.039,-0.125,0.071,-0.048,0.366 (active),0.024,-0.091,0.05,-0.205,0.09,-0.025,0.125,-0.022,0.156,-0.066,-0.005,0.078,0.014
ADD3 (UniProt Q9UEY8),0.018,0,-0.008,0.025,0.02,0.013,-0.025,-0.024,-0.015,0.031,0.063,0.025,-0.29 (active),-0.011,0.008,0.097,0.018,-0.034,0.019,0.014
AK6 (UniProt Q9Y3D8),0.105,0.108,0.007,-0.157,0.194,0.025,0.046,-0.027,-0.041,-0.085,-0.051,-0.014,-0.132,0.067,-0.175,-0.309,0.039,0.078,0.061,0.138
ARFIP1 (UniProt P53367),0.217,-0.121,0.087,0.094,0.115,0.62,-0.126,-0.013,0,0.044,-0.034,-0.117,-0.075,-0.104,-0.031,-0.011,-0.029,0.006,0.014,0.164
ADD1 isoform 3 (UniProt P35611),0.041,0.018,-0.013,-0.022,0.071,0.004,-0.08,-0.018,-0.018,0.023,0.048,0.011,-0.274 (active),-0.068,-0.008,0.038,-0.003,-0.001,-0.004,0.008
ATOX1 (UniProt O00244),-0.033,0.307,0.141,0.068,-0.089,0.074,0.242,0.112,-0.061,0.024,0.018,0.01,0.154,0.23,-0.005,0.109,-0.198,-0.153,-0.004,0.099
B4GALNT1 (UniProt Q00973),-0.176,-0.006,0.029,0.101,0.124,-0.038,-0.073,-0.189,0.069,-0.141,0.01,-0.159,-0.188,-0.129,0.017,0.038,0.052,-0.101,-0.119,0.057
AKT2 (UniProt P31751),0.014,0.096,0.094,0.027,0.068,-0.023,0.019,0.028,-0.068,0.144,-0.013,-0.033,-0.039,-0.015,-0.027,-0.179,0,-0.016,0.023,-0.011
ABHD17A isoform 2 (UniProt Q96GS6),0,-0.011,-0.028,0.223,0.035,0.042,0.017,0.008,-0.068,0.11,0.076,0.001,-0.042,-0.034,-0.078,-0.126,0.062,0.079,-0.042,0.077
